12-LOX inh = blocks human arachidonate 12S-lipoxygenase. P18054. purified 12hLO, xylenol orange hydroperoxide absorbance. actives 1.1% (n = 580,000). Potency, µM (highest dose often 108 µM), inactives show top-dose activity change, negative = inhibition, hits mostly inhibitors; active means well fitted inhibition curve with a large enough effect; inconclusive means small, poorly fitted or top-dose-only effect, or another doubt; inactive means no such curve, though single readings can be large or run the other way; further: potency means the concentration at half of the fitted maximal effect; on the % scale 0 is the no-effect control and ±100 the full control effect
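Purified human 12hLO at 150 nM in 25 mM Hepes, 0.01% Triton X-100, pH 7.0, preincubated 15 min at room temperature with compound. Reaction started with 40 uM arachidonic acid, 30 min at room temperature. Hydroperoxide measured by Fe-xylenol orange, 573/405 nm absorbance ratio.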
KCNH2 WT inh = inhibitors of human wildtype KCNH2 potassium channel; U2OS, BacMam KCNH2, thallium flux FluxOr; hits give low values; activity change, % at 1.84 µM; Q12809; actives 0.37% (n = 340,000);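 active means maximum activity change below -70%; inconclusive means maximum activity change between -70% and -50%; inactive means maximum activity change above -50%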; further: on the % scale 0 is the no-effect control and ±100 the full control effect
Target sequence (Q12809 whole entry, looked up): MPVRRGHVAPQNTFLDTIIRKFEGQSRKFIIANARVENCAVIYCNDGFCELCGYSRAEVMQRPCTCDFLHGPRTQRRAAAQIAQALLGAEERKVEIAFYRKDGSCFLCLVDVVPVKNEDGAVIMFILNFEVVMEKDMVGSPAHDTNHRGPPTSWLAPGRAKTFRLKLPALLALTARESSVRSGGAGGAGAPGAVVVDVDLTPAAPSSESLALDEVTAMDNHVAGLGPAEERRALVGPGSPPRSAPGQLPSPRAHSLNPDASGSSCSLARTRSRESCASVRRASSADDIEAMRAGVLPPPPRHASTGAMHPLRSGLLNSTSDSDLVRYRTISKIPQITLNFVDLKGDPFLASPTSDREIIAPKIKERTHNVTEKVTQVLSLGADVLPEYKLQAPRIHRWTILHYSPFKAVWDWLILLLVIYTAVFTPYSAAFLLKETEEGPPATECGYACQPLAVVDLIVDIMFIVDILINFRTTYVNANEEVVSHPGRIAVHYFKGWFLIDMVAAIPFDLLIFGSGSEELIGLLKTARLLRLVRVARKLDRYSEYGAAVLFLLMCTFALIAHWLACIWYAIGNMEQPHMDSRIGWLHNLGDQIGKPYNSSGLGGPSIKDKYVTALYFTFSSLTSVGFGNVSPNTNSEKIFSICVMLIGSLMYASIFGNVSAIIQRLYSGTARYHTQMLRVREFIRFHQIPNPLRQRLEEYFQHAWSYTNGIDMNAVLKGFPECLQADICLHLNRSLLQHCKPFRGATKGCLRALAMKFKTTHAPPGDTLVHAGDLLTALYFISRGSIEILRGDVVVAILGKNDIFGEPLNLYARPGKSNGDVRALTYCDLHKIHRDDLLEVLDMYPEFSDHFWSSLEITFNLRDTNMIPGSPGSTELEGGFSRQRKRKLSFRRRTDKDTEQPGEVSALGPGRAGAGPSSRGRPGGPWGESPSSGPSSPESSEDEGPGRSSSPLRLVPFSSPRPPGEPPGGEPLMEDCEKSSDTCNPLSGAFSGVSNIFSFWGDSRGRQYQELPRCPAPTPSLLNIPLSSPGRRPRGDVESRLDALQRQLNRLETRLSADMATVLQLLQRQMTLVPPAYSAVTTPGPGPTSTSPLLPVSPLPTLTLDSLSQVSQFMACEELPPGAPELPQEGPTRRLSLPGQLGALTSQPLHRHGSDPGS
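U2OS cells transduced with wild-type KCNH2 virus are loaded with FluxOr dye for 45 min, and thallium flux is measured in kinetic reads before and after stimulation buffer. Rate constants are normalized to DMSO controls.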
KCNH2 3.1 inh = KCNH2 3.1 (human) potassium channel inhibition. U2OS KCNH2 3.1, thallium flux FluxOr; hits give low values. activity change, % (tested at about 1.8 µM). actives 0.95% (n = 340,000);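 active means maximum activity change below -70%; inconclusive means maximum activity change from -70% to -50%; inactive means maximum activity change above -50%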;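 further: thallium influx rate constant from kinetic fluorescence after stimulation buffer; on the % scale 0 is the no-effect control and ±100 the full control effect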
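Virally transduced U2OS (3.1 isoform, 4 h infection in dark at RT) → overnight 37 C → FluxOr + Red40 in HBSS/HEPES, 45 min → stimulation buffer, 2 min kinetic read → rate constant vs DMSO controls.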
BCR signal inh = blocks chronic active B-cell receptor signaling; ABC-DLBCL IkBa-CBG/CBR reporter, luminescence ratio, 4 h; actives 0.05% (n = 340,000); Potency, µM (top dose mostly 46.1 µM), for the others: at the top dose activity change, negative = inhibition, actives largely listed as inhibitors; active means well fitted inhibition curve with a large enough effect in the signal ratio, with a control signal flat, not every such curve was filed as active; inconclusive means small, poorly fitted or top-dose-only effect, or effect the other way, or a change in a side signal; the % refers to the signal ratio;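 further: potency means the concentration at half of the fitted maximal effect; plate controls were basal doxycycline-induced cells for no effect and cells given 10 µM MG132 for full effect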
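TMD8 ABC-DLBCL cells carrying doxycycline-inducible green luciferase fused to IkappaBalpha plus unfused red luciferase were exposed to compounds (up to 46 uM) for 4 hrs at 37C. Activity came from the overlap-corrected green/red luminescence ratio.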
LDHA inh = inhibitors of human lactate dehydrogenase A; actives 0.15% (n = 480,000); purified LDHA, NADH/diaphorase-resazurin fluorescence; hits give low values; P00338; activity change, % (values are at about 110 or 230 µM); in the data active means activity change below about -30%; inconclusive means mostly about -25% to -30%;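 further: plate controls were DMSO wells for no effect and wells without enzyme for full effect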
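Resorufin fluorescence (ex540/em590), read at 0 and 20 min after diaphorase/resazurin addition, reports the NADH left after a 5 min room-temperature reaction of 2 nM human LDH5 with 0.06 mM NADH and 0.2 mM pyruvate.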
ClpP mod = qHTS Assay for Activators of ClpP; Potency, µM (doses to about 57.5 µM), for inactives: top-dose activity change, negative = active; purified B. subtilis ClpP, FRET peptide cleavage, 20 min; AID 651965, 2013; actives 1.9% (n = 340,000); active means well fitted falling curve with a large enough effect; inconclusive means small, poorly fitted or top-dose-only effect; inactive means no such curve, though single readings can be large or run the other way; further: potency means the concentration at half of the fitted maximal effect; the source files actives as falling curves though it sought activators and does not explain the sign; nearly all actives have a fitted effect of over 65% in size
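FRET quenching reversal measured ClpP activation: 10 microg/mL B. subtilis ClpP at pH 8 with the FRET-FV decapeptide, read at 430 nm after 320 nm excitation. The 20-min minus 0-min signal was scaled between DMSO/no-enzyme wells and ADEP (5.8 microM final).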
Starred values were filed as active, the others as inactive; ? = inconclusive; . = no result shown; [ ] = another dose, or the depositor's remark. In the library only some 3% were active in any assay of this set; here they are far more common.

SMILES	12-LOX inh	KCNH2 WT inh	KCNH2 3.1 inh	BCR signal inh	LDHA inh	ClpP mod
CC(O)(c1ccc(F)c(F)c1)c1nc(/C=C/c2ccc(C(F)(F)F)cc2)cs1 (stereo not drawn)	35µM*	.	.	.	1	?
C=CCNC(=S)NN=C1CCC(CCC)CC1 (stereo not drawn)	?	.	.	.	6	.
CCOc1ccc(NC(=O)c2ccc(-c3ccccc3)s2)cc1	?	.	.	.	-3	-4%
O=c1c2cc([N+](=O)[O-])ccc2sn1-c1ccccc1	0.25µM*	6	15	.	-15	-3%
CSc1ccc(NC(=O)NCCN2CCc3ccccc3C2)cc1	?	14	-20	12%	-4	0%
O=C(NCCOc1ccccc1)C1=CC=CN2CCS(=O)(=O)N=C12	-4%	-2	7	?	-8	32µM*
CCOc1cccc(/C=C2\NC(=O)NC2=O)c1O	?	.	.	.	5	.
COc1ccc(-c2nc(Cn3c(SCc4ccccc4F)nc4ccncc43)c(C)o2)cc1OC	-8%	.	.	.	0	?
Fc1ccc(-c2[nH]ncc2CNCc2cccc(Cn3cccn3)c2)cc1	18µM*	.	.	.	3	.
COc1cc2c(C#CCO)c(-c3ccc(C#N)cc3)oc(=O)c2cc1OC	-5%	-14	-28	?	9	4%
CCCNC(=O)c1cc(-c2ccc(OC)cc2OC)nc2ccccc12	13µM*	.	.	.	3	.
S=C(Cc1ccccc1)NCCc1ccccc1	-18%	-10	12	10%	-6	-1%
CCCCc1nnc(NC(=O)c2oc3ccc(OC)cc3c2C)s1	0%	6	-11	-3%	-4	32µM*
Cc1nn(C)c(Cl)c1CN1CCCC(C(=O)Nc2ccc(-c3cscn3)cc2)C1 (stereo not drawn)	19%	7	6	-5%	3	25µM*
Cc1ccc(CCNC(=O)C2CCCC2)o1	-27%	.	.	.	0	.
Cc1ccc(C)c(N/C(N)=N/c2nc(C)cc(C)n2)c1	-3%	-2	-16	0%	2	32µM*
Fc1ccc(-[n+]2nc(Nc3ccccc3)sc2-c2ccc(OCc3ccccc3)cc2)cc1	40µM*	.	.	-9%	-4	-1%
Cn1c(=O)cc(C(=O)NC2CCCc3c2[nH]c2ccccc32)c2ccccc21 (stereo not drawn)	40µM*	.	.	.	.	.
CCOC(=O)c1oc2ccc(OC)cc2c1NC(=O)CN1CCN(C)CC1	-16%	-8	-2	-8%	-2	16µM*
O=C(NCCc1cccs1)C1CCN(c2ccc(C(F)(F)F)cn2)CC1	10%	.	.	.	-31*	.
O=C(CCc1nc2ccccc2[nH]1)Nc1ccccc1	1%	-1	-3	?	-3	4%
CCOC(=O)c1[nH]c2ccccc2c1NC(=O)CCN1CCN(C(=O)OCC)CC1	0%	-7	6	-1%	3	22µM*
Cc1cc(C)n2nc(SCc3nnc(-c4ccccc4Br)o3)nc2n1	0%	-12	-12	1%	-5	18µM*
O=C(c1ccc2c(c1)OCO2)N1CCn2c(nnc2C2CCCNC2)C1 (stereo not drawn)	2%[6.33 µM]	.	.	.	.	.
CC(=O)Nc1ccc(Cl)c(NC(=O)c2nn(-c3ccccc3)c(=O)c3ccccc23)c1	4%	.	.	.	11	.
SMILES	12-LOX inh	KCNH2 WT inh	KCNH2 3.1 inh	BCR signal inh	LDHA inh	ClpP mod
C=CCn1c(SCC(=O)Nc2ccc(OC)cc2)nnc1-c1cnccn1	17%	-4	4	0%	-5	.
CCC(CC)NC(=O)C1Cn2cccc2C(=O)N1Cc1ccccc1 (stereo not drawn)	-1%	.	.	.	.	.
CCC(C)(C)C(=O)Nc1cc([N+](=O)[O-])ccc1Cl	1%	-3	12	-4%	-2	1%
O=C(O)C(c1c[nH]c2cc(Br)ccc12)N1CCCN(c2ccc(C(F)(F)F)cn2)CC1 (stereo not drawn)	25µM*	.	.	.	-7	.
COC(=O)c1ccc(Cn2ccc(=O)[nH]c2=O)cc1	-5%	4	18	.	-5	14µM*
Cc1ccccc1NC(=O)c1sc2c(c1C)C(c1ccsc1)CC(=O)N2 (stereo not drawn)	-28%	.	.	.	7	.
Cc1ccc(NC(=O)Cn2cccc2-c2nc(-c3ccccc3)no2)c(C)c1	-16%	.	.	.	.	.
